These results are taken from PubChem BioAssay (NCATS).

Results filed as inconclusive are left out. Unmarked numbers belong to inactive results. Calls of active or inactive are those of the source. Calls come from the whole dose curve.
Potency is the fitted concentration of half-maximal effect.

The nature of this assay: Cell Viability - MRC5 (AID 434).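 Note: potency reflects cytotoxicity seen as loss of intracellular ATP.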 The conditions noted are these: MRC5 lung fibroblast viability, qHTS. The source says:
NIH Chemical Genomics Center [NCGC]
NIH Molecular Libraries Screening Centers Network [MLSCN]
National Institutes of Environmental Health Sciences [NIEHS]
National Toxicology Program [NTP]
We have developed a 1536-well cell-based assay for quantitative high throughput screening (qHTS) against a number of cell lines to determine in vitro cytotoxicity of small molecules. This particular assay uses the MRC5 cell line which is derived from normal human lung fibroblasts.
NCGC Assay Protocol Summary:
The CellTiter-Glo luminescent cell viability assay (Promega) is a homogeneous method to measure the number of viable cells in culture. The end point readout of this assay is based on quantitation of intracellular ATP, an indicator of metabolic activity, using the luciferase reaction. Luciferase catalyzes the oxidation of beetle Luciferin to oxyluciferin and light in the presence of ATP. The luminescent signal is proportional to amount of ATP present.
Using the CellTiter-Glo luminescent cell viability assay, the amount of cellular ATP was measured in the MRC5 cell line with complete culture medium following compound treatment for 40 hours. The assay was performed in opaque white Kalypsys 1536-well plates. In the screen, tamoxifen and doxorubicin were used as positive controls. Library compounds were measured for their ability to cause acute toxicity in the cell line, as reflected by a decrease in intracellular ATP levels, in a concentration-dependent manner. Data were normalized to the controls for basal activity (DMSO only) and 100% inhibition (100 uM tamoxifen). AC50 values were determined from concentration-response data modeled with the standard Hill equation.
qHTS protocol for CellTiter Glo MRC5 cellular assay
[Step] [Parameter] [Value] [Description]
1. Reagent; 5 uL; 1500 MRC5 cells/well
2. Time; 5 hr; 37 °C incubation
4. Controls; 23 nL; Tamoxifen 0.34 uM to 100 uM & Doxorubicin 0.02 nM to 100 uM
5. Time; 40 hr; 37 °C incubation
6. Reagent; 5 uL; CellTiter Glo reagent
7. Time; 20 min; Room Temperature
8. Detection; Luminescence; Viewlux plate reader
Keywords: cell viability, cytotoxicity, MRC5 cell line, luminescence, NTPHTS, NTPHTS_NCGC, NIEHS, EPA, DSSTox, MLSMR, MLSCN, NIH Roadmap, qHTS, NCGC
Take `O=S(=O)(c1ccc(Cl)cc1)c1ccc(Cl)cc1`: the Potency is over 92 µM. The same measure for `CC(=O)[O][Hg][c]1ccccc1`: 10.9 µM (active). The same measure for `C=CC(=O)NCNC(=O)C=C`: over 92 µM. The figure for `C1CCC(NC2CCCCC2)CC1` is over 92 µM. In the case of `O=[N+]([O-])c1c2ccccc2cc2ccccc12`, the Potency was over 92 µM. The same measure for `CCOP(=O)(NC(C)C)Oc1ccc(SC)c(C)c1` (stereo unspecified): over 92 µM; for `Nc1ccc(Cl)cc1`: over 92 µM; for `O=[N+]([O-])c1cc([N+](=O)[O-])c2ccccc2c1`: over 92 µM. The figure for `c1cc2ccc3cccc4ccc(c1)c2c34` is over 92 µM; for `CCCCOC(=O)c1ccccc1C(=O)OCc1ccccc1` it is over 92 µM; for `COc1ccc(C(c2ccc(OC)cc2)C(Cl)(Cl)Cl)cc1` it is over 92 µM. The figure for `CCCCC(CC)COC(=O)c1ccccc1C(=O)OCC(CC)CCCC` (stereo unspecified) is over 92 µM; for `CC(C)(O)C(=O)Nc1ccc([N+](=O)[O-])c(C(F)(F)F)c1` it is over 92 µM. Consider `Nc1ccc(Sc2ccc(N)cc2)cc1`, for which the Potency is over 92 µM. The same measure for `CN(C)NC(=O)CCC(=O)O`: over 92 µM; for `OCCCBr`: over 92 µM. The same measure for `O=[N+]([O-])c1c(Cl)c(Cl)cc(Cl)c1Cl`: over 92 µM. The figure for `O=C(O)C(Cl)Cl` is over 92 µM; for `CCCCCCCCc1ccc(O)cc1` it is over 92 µM; for `CN(C)[C@@H]1C(=O)C(C(N)=O)=C(O)[C@@]2(O)C(=O)C3=C(O)c4c(O)cccc4[C@@](C)(O)[C@H]3[C@H](O)[C@@H]12` it is over 92 µM. Take `O=C(O)COc1ccccc1`: the Potency is over 92 µM. The figure for `Cc1cc(O)ccc1Cl` is over 92 µM. As to `Nc1ccc(Cl)cc1N`, the Potency is over 92 µM. In the case of `CCOCCOC(C)=O`, the Potency is over 92 µM. For `Nc1ccc([N+](=O)[O-])cc1`, the Potency is over 92 µM. The same measure for `COC(C)(C)CCCC(C)C/C=C/C(C)=C/C(=O)OC(C)C` (stereo unspecified): over 92 µM.
